test system: VDR:RXRa (NR concentration 270 nM, RXRa partner concentration 90 nM); assay: PBM binding z-score (relative to random genomic background probes); higher = stronger binding; sequences stand for … in GC…GCGATTGACAGCGTAGAATGAAGG
Protocol: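 Protein-binding microarray (Agilent 4x180K custom design, double-stranded 60-nt probes: 5' GC cap, 34-nt variable region, 24-nt constant primer region; full probe sequence given). Purified or IVT nuclear receptor:RXRα heterodimers (3:1 NR:RXRα, mostly 270:90 nM) or homodimers were incubated for 1 h in PBS with 2% milk and no ligand, then detected with Alexa488 antibodies. Fluorescence from o1-orientation probes (~5 replicates averaged) was converted to z-scores against 500 random hg19 background probes. Variable regions are seed direct-repeat (DR0–DR5) sites, all their single-nucleotide variants and half-site ablations.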

Sequence | PBM binding z-score
CTTTACGGGTCACTGACAGGTTATAGCATTTGGA | 3.94
CGTCCAAGGTCAAGGTCAGAGAAAGAGACTCGAA | 4.57
CAAACTTGGTCAAGGTCAAAGTCGGTTTGTGCCA | 4.47
TCTCGGAGCACACGAAGGTCAGAGCTTTCCAGAG | 0.634
GGAACGAGGGCAAGTTGATAGCGGAGTTTGATGG | 0.636
ATCGAAAGGTCGACGAGCTGAGTATACACCGTTT | 2.15
CCTCGGAGCACAACAGGAGGTCAGAGCTGCCAGA | 1.32
TGTCAAAGTTCAAAGGTAGCGTAAGTATCCACAC | 4.76
GCTCGGAGGACGAGGTCAGAGCTTTGTCCGTAGA | 2.2
CGAACTAGGTCATCCAGGACAGCGAATACATTGA | 4.63
CAAACTAGGTCACCGGAAGGTAAAAGTCCGCATG | 2.84
CCTACTGGGCCATTCAGACGTCATTGATCATATG | -0.521
ATCTCTAGGTAAAGAGAGTTCAGTGAATGCAAAT | 3.33
CCTCGGAGGACCACAGGAGGTCAGAGCTGCCAGA | 1.43
CGTCAAAGTTCAACTAAGGTAACGTTAAGCACGC | 4.69
TCTAGCAGGCCAGAGGTTCACTCAAGAGGTACGG | 0.704
TCATATAGGTATAGGTGAAAGTCGAACGATATGA | 0.632
ATACCAAGGTGATCGTGAGGTCGTTGAGACTAAC | 2.9
TCTTGTAGATCAATAGAGGGTAAGAAAGTGCGCT | 0.717
TCTCGGAGGACACGAAGGTCAGACCTTTCCAGAG | 2.45

Sequence | PBM binding z-score
CCTCGGAGGACAACAGGAGGTCAGAACTGCCAGA | 1.67
GCTAGTTGGTCAGTAAAAGGTCACACGCCGGTCG | 3.87
GCAACGAGGGCAAAGTTGATAGCATCTGTCGACG | 1.26
GCGACTGGCGCAAAGCAGGTTACCATAAGGTTGG | -0.716
AGAATGAAGTTACCAAAGATCAGGGAAACGCTTG | -0.38
CAAACTAGGTCAAGAGATCAAAGTCCGCTTCCCG | 1.59
TTACCTAGGTGAAGGTCGTTGATCCCTCTGTAGA | 1.06
CCTAGTTGGTCAGGAGATCACACACCGGATATGA | 0.242
TCACATAGGTAAATGCTAGGTGAAAGTCCGATCT | 0.334
ATCGAAAGTTCGAAGGTGAGTATACCCACCCGAA | 1.29
TCAGACAGGTGAAGGTAACTCATGTACGCAGTCG | 0.532
CGTCTAAGGTCAATGCTAGGTCAGTGAAAGCATT | 5.23
AGAATGAGGTTACCAAAAATCAGGGAAACGCTTG | 1.03
AGTCTAAGTTCAGGACGAGGTAACGTAAAGCACG | 2.58
ATACCAAGGTGTTCGTGAGGTCGTTGATACTAAC | 2.81
CAAACTAGGTGAAGAGGTCAAAGTCCGCTTCCCG | 4.67
CCTCGGAGGACAACAGGCGGTCAGAGCTGCCAGA | -0.555
GATACAGCGTCAAGGCCAGAGTACGCGTATTGAT | -0.35
CCAACTAGGTCAAAGGTCAAAGTCGAGCCAACCA | 6.81
TATACAGGGTCAAAGGCCAGAGTGCGAATGTCGA | 4.88
